Most compounds without a hit are left out; they make up all but 2.5% or so of the library.
TAG inh: inhibitors of triacylglycerol accumulation; H9c2 cells, Nile Red lipid (TAG) fluorescence; cells loaded with 200 µM oleic acid; inhibition, % at 12.5 µM; 230,000 compounds, 0.66% hits; AID 651582;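 active means pattern-corrected inhibition of lipid staining of at least 50% with the nuclear-stain viability signal not falling by more than 50%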;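 further: 0% = DMSO wells and 100% = triacsin C control wells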
Cardio protect: modulators protecting cardiomyocytes from myocardial damage; H9c2 cardiomyocytes, H2O2 injury protection, ATPLite, 2 h; protection from H2O2 cell death, % at 20 µM; 360,000 compounds, 0.63% hits; AID 588492;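 active means compounds giving at least 50% protection of heart cells from peroxide-induced death in the single-dose screen, raw or plate-pattern-corrected value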;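 further: 0% = DMSO wells with peroxide and 100% = DMSO wells without peroxide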
CRFR2-BP ag: CRF-BP/CRF-R2 complex agonism; 350,000 compounds, 0.46% hits; activation, % at 13.2 µM; HEK293 CRF-R2/CRF-BP, calcium dye fluorescence (FLIPR); percent of saturating CRF peptide response;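 active means activation of at least 50%, plus an integration ratio under a set limit after plate pattern correction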;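 further: plate controls were neutral control wells without compound for no effect and CRF at EC100 for full effect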
CRFBP-R2 block: blocks CRF-induced signaling of the CRF-BP/CRF-R2 complex | HEK293 CRF-R2/CRF-BP, CRF-induced calcium fluorescence | inhibition, % at 11.8 µM | 350,000 compounds, 0.59% hits;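 active means inhibition of the ligand-induced calcium signal above about 50% at the single tested concentration, limit read from the data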
iPSC survival up: increases survival of single human iPS cells | hiPSC single-cell survival, ATPlite luminescence; 100% = ROCK inhibitor wells, 0% = DMSO | survival enhancement, % at 20 µM | 360,000 compounds, 0.044% hits; in the data active means survival enhancement above about 18%;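 further: cells exposed to compounds for 16 hours before the ATP read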
SKN-1 inh: inhibitors of C. elegans SKN-1; 360,000 compounds, 0.49% hits; AID 624304; inhibition, % at 21.8 µM; C. elegans VP596 Pgst-4::GFP/RFP ratio, acrylamide-induced, 24 h;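 active means interference check ratio from 0.5 to 1.5 plus GFP to RFP signal ratio inhibition reaching or exceeding a fixed threshold, cut at about 30% in these data, passing the limit was not always enough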
H9c2 TAG conf: triacylglycerol accumulation inhibition, confirmation. 990 compounds, 71% hits. inhibition, % at 12.5 µM. AID 651629. shares compounds with TAG inh. H9c2 lipid accumulation, Nile Red fluorescence; cells loaded with 200 µM oleic acid;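 active means mean inhibition across replicates of 40% or more; inactive means mean inhibition below 40%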;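 further: plate controls were DMSO only wells for no effect and Triacsin C treated wells for full effect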
* hit, by the source's call; / = not tested or not shown.

SMILES | TAG inh | Cardio protect | CRFR2-BP ag | CRFBP-R2 block | iPSC survival up | SKN-1 inh | H9c2 TAG conf
CCCCN(C(=O)c1ccccc1Cl)C(CC(C)C)c1nc2ccccc2[nH]1 (stereo not drawn) | / | -7.1 | / | / | -0.7 | 18.7 | /
COC(=O)CC1C(=O)NCCN1C(=O)c1ccc(S(=O)(=O)N2CCOCC2)cc1 (stereo not drawn) | 61.2* | 3.1 | 1.4 | -1.5 | 0.6 | -2.3 | 7.2
Cc1ccc(CNc2ncnc3ccc(-c4ccc(CO)o4)cc23)o1 | 9.2 | 15.8 | / | / | -3.5 | 11.9 | /
CCN(CC(=O)N1CCOCC1)S(=O)(=O)c1ccc2ccccc2c1 | 10.4 | 7.8 | -1.6 | 7.6 | -0.5 | 2.4 | /
N#C/C(=C\c1ccc(OC(F)F)cc1)C(=O)N1CCCCC1 | 83.1* | 7.0 | 1.1 | -23.7 | -0.2 | 3.6 | 2.0
COc1cccc(-c2cc(=O)c3cc(NC(C)=O)ccc3[nH]2)c1 | 63.4* | 4.5 | 1.2 | 2.6 | -2.0 | -17.7 | 33.9
COc1ccc(-c2oc(=O)c3cc(OC)c(OC)cc3c2/C=C/c2ccc([N+](=O)[O-])cc2)cc1 | 54.0* | 31.7 | 0.3 | -4.6 | 8.3 | -7.6 | 30.7
CC(C)C[C@H]1CNC(=S)N1CC1CCCN1C[C@H](CC(C)C)N1C[C@H](CC(C)C)N(CCc2ccccc2)C1=S (stereo partly drawn) | 74.3* | -26.0 | 2.8 | 3.0 | -3.0 | 18.4 | 81.5*
COCCNc1nc(NCc2cc(-c3ccc(OC)cc3)no2)c2sccc2n1 | -11.9 | -22.4 | / | / | -0.3 | 15.6 | /
CCCC(C)(C)C(=O)N1CCC1(C)C(=O)NS(=O)(=O)c1ccc(Br)cc1 (stereo not drawn) | -3.8 | 7.8 | / | / | 2.9 | -0.8 | /
NNC(=O)CCN1CCCCC1 | 82.8* | -0.4 | 0.8 | -8.0 | 1.1 | -0.2 | 2.7
CCOc1ccc(NC(=O)CN(C)C(=O)c2cc(-c3ccc(OC)cc3)nc3ccccc23)cc1OCC | 52.5* | 24.6 | -0.9 | 6.2 | 0.3 | -10.2 | 62.9*
COc1ccc2cc(-c3ccccc3)c(=O)oc2c1 | / | -10.4 | 1.3 | 9.3 | -0.6 | 18.4 | /
CC(C)c1ccc(NC(=O)C2Cc3c(-c4ccc(Cl)cc4)ccnc3O2)cc1 (stereo not drawn) | -41.6 | -3.5 | / | / | 4.0 | 18.7 | /
Cc1ccc(C(=O)NCC(=O)NCC(=O)OCC(=O)c2ccc(F)cc2)cc1 | / | 9.5 | -2.6 | 10.8 | 1.1 | 7.9 | /
CCC1=Nc2cc(C(=O)NCCN3CCCC3)ccc2Sc2ccccc21 | / | 5.6 | 0.5 | -12.6 | 0.8 | 7.7 | /
O=C(CN(CC1CCCO1)S(=O)(=O)c1ccc(S(=O)(=O)NC2CC2)cc1)Nc1ccccc1 (stereo not drawn) | 51.1* | 15.1 | -2.1 | -3.1 | 5.0 | -7.8 | 38.5
Cc1ccc(C(=O)NNc2c3ccccc3nc3ccccc23)cc1 | 3.9 | 7.2 | 0.0 | 5.1 | -0.2 | -4.0 | /
CCC(C)NCCOCCOc1ccc(Cl)c2ccccc12 (stereo not drawn) | 53.2* | -16.4 | 0.2 | -17.2 | -1.0 | -4.5 | 45.4*
COc1ccc(C(=O)NNC(=O)Cc2ccc(-c3ccccc3)cc2)cc1OC | 57.2* | -6.9 | -1.6 | -4.3 | -1.6 | 10.2 | 36.2
COC(=O)c1cc(C(=O)N2CCN(c3cccc(Cl)c3)CC2)cc([N+](=O)[O-])c1 | 63.5* | -0.2 | -7.4 | -13.3 | -2.3 | 11.6 | 56.3*
N#Cc1cccc(C(=O)OCC(=O)NCc2ccco2)c1 | 10.3 | -0.6 | -0.8 | -8.2 | -0.3 | -17.4 | /
O=C1N=C(N2CCOCC2)S/C1=C/c1ccc(-c2ccc(F)cc2)o1 | 66.1* | 29.4 | -0.3 | -6.2 | 1.4 | 0.3 | 41.6*
COc1ccc(-c2nc(NC(=O)C3CCN(c4nc5ccccc5o4)CC3)sc2C)cc1 | 65.8* | -12.6 | 6.8 | -37.6 | 0.2 | 0.0 | 58.4*
Cc1ccccc1-c1cnc2c(c1)C(=O)N([C@@H](C)CO)C[C@@H](C)[C@H](CN(C)Cc1ccccc1F)O2 | 13.4 | 1.9 | -1.0 | -13.8 | 6.3 | -7.8 | /
SMILES | TAG inh | Cardio protect | CRFR2-BP ag | CRFBP-R2 block | iPSC survival up | SKN-1 inh | H9c2 TAG conf
Cc1noc(C)c1CSc1nc2[nH]ncc2c(=O)n1-c1ccccc1 | 64.3* | -4.4 | 2.0 | -7.4 | -0.6 | -17.0 | 90.9*
CCCCNc1c(-c2ccc(-c3ccc(C(C)=O)cc3)c(OC)c2)nc2cc(C)ccn12 | 58.0* | -4.0 | -0.9 | 0.1 | 1.6 | 3.9 | 41.2*
O=C(NC1CCCCC1)c1cccc2c1C(=O)c1ccc(N3CCCC3)cc1S2(=O)=O | -48.1 | 19.2 | 36.5 | -19.5 | 3.4 | -13.4 | /
O=C(c1ccoc1)N1CCN(c2cc(-c3ccncc3)nc3cc(-c4cccc(Cl)c4)nn23)CC1 | 62.9* | 71.4* | -0.2 | 22.2 | 4.0 | 5.4 | 49.4*
O=C(c1ccoc1)N1CCN(c2cc(-c3ccccc3)nc3cc(-c4ccc(Br)cc4)nn23)CC1 | 75.3* | 14.3 | 1.8 | -17.5 | 3.6 | 6.5 | 65.4*
Nc1nc(Cl)nc(N(c2ccccc2)c2ccccc2)n1 | -5.5 | 3.8 | 5.4 | -27.0 | -0.7 | -6.0 | /
CCCCN(C)C(=O)c1ccc(Nc2nc(C(N)Cc3ccc(C(F)(F)F)cc3)cs2)nc1 (stereo not drawn) | 55.8* | -26.8 | / | / | -4.6 | 11.4 | 71.1*
O=C(COc1ccc(Cl)cc1Cl)N/N=C1\CCCc2ccccc21 | -0.7 | -19.4 | 1.2 | -22.6 | 1.3 | -3.9 | /
COc1cc(-c2cc(C(=O)N(C)Cc3ccccc3)c3ccccc3n2)cc(OC)c1OC | / | 35.2 | -1.6 | 8.6 | -0.4 | 28.4 | /
O=C(CN(Cc1ccco1)C(=O)CNS(=O)(=O)c1ccc(Cl)cc1)NCC1CCCO1 (stereo not drawn) | 1.0 | 2.4 | 0.0 | 0.1 | 1.3 | -10.1 | /
COc1cc(-c2cc3nc(NCCOc4ccccc4)ccn3n2)cc(OC)c1OC | 54.1* | 92.2* | / | / | -0.2 | 20.9 | 49.0*
Cc1nn(CCC(=O)O)c2nc(-c3cccnc3)cc(C(F)(F)F)c12 | 2.5 | -1.8 | 6.3 | 8.0 | 0.5 | -6.7 | /
CCOC(=O)c1c(S(=O)(=O)NCC(=O)N2CCN(c3ccc(F)cc3)CC2)c(C)n(C)c1C | / | 7.8 | -2.6 | 7.7 | -0.4 | 1.1 | /
Cc1ccc2nc(-c3ccc4c(c3)OCCO4)cn2c1 | 33.0 | -16.6 | 16.9 | -19.4 | -0.7 | -7.3 | /
COc1ccc(NS(=O)(=O)N2CCCCC2)cc1 | -9.2 | -0.8 | -0.2 | 2.2 | 8.6 | 3.9 | /
O=C(c1ccc(F)cc1F)N1CCCN(c2nc(-c3ccccc3)ns2)CC1 | 74.6* | -4.8 | -0.6 | 2.2 | 0.7 | 11.6 | 2.4

Screening results deposited in PubChem BioAssay by Sanford-Burnham Center for Chemical Genomics.
